Laboratory results published in PubChem BioAssay (NCATS).
Inconclusive results are not listed. Where a call stands in place of a potency, no number is given. Values without a mark were called inactive. Activity calls are given as the source filed them. Calls come from the whole dose curve; as a rule, active = well fitted inhibition curve with a large enough effect; inconclusive = small, poorly fitted or top-dose-only effect; inactive = no such curve, though single readings can be large or run the other way. Where a SMILES comes first, the peptide text is derived from it. [ ]: non-standard residue; d: D form. Ala(indol-2-yl) = N[C@@H](Cc1cc2ccccc2[nH]1)C(=O)O; Aib = CC(C)(N)C(=O)O

What follows are molecules tested on Zika virus NS2B-NS3 protease (unlinked complex) (assay: Primary screen GU Rhodamine qHTS for Zika virus inhibitors: Unlinked NS2B-NS3 protease assay (AID 1347159; note: nearly all actives have a fitted effect of over 60% in size)). Conditions: Recombinant ZIKV NS2B-NS3 protease, Rhodamine110 substrate fluorescence; series mostly up to 107 µM.
Description: Avindra Nath, Ph.D., National Institute of Neurological Disorders and Stroke (NINDS), Bethesda, MD
Radhakrishnan Padmanabhan, Ph.D., Georgetown University (GU), Washington D.C.
Zika Virus causes congenital defects, including microcephaly and is associated with Guillain-Barre syndrome, eningoencephalitis and myelitis in infected adult. […] Using a target-based approach, we hope to establish a screening paradigm to uncover novel, cell-active NS2B-NS3 protease (Zika Virus) specific inhibitors from NCATS' collection of small molecules using qHTS.
Four assay panel was created to identify potential Zika Virus inhibitors. Namely, (1) GU unlinked NS2B-NS3 AMC tagged protease qHTS, (2) GU unlinked NS2B-NS3 Rhodamine tagged protease qHTS, (3) NINDS linked NS2B-NS3 AMC tagged protease qHTS, (4) NINDS linked NS2B-NS3 Rhodamine tagged protease qHTS. Active compounds were re-acquired and re-screened to confirm inhibition. Inhibitors were further screened against various confirmatory and counterscreens in dose response format.
Early Translation Branch (ETB)
National Center for Advancing Translational Sciences (NCATS), Rockville, MD
National Institute of Health (NIH), Bethesda, Maryland
Padmanabhan lab provided the NS2B hydrophilic domain and NS3 protease domain in a noncovalent complex used for the unlinked assay. Control compound aprotinin is obtained from Thermo Scientific (#78432; Waltham, Massachusetts). Rhodamine110 substrate ([N-Cbz]-Nle-Lys-Arg-Arg-Rhod110-Arg-Arg-Lys-Nle-[N-Cbz]) was purchased from either Genscript or Bachem.
1536-well Protease (Rhodamine110 Substrate) Assay:
Briefly, 3 microL of enzyme (25 nM final concentration), in assay buffer (10 mM Tris-HCl pH 8.0 with 0.01% Tween 20) were dispensed into a 1,536-well solid-bottom black plate (Greiner Bio One, Monroe, NC). Twenty-three nL of compounds (final concentration range 7.28 nM to 114 microM) or control Aprotinin (final concentration range 3.47 nM to 114 microM) were transferred via Wako Pin-tool (Wako Automation, Richmond, VA). Samples were incubated (room temperature, protected from light) for 15 minutes followed by a 1 microL Rhodamine110 substrate addition (1.5 microM final concentration). Plates were then immediately read on a ViewLux High-throughput CCD imager (PerkinElmer, Waltham, MA) equipped with FITC fluorescence optics (480(20) nm excitation, 540(25) nm emission), then incubated (room temperature, protected from light) for 15 minutes (~15% conversion). The change in fluorescence intensity over the 15-minute reaction period was normalized against no-inhibitor and no-enzyme controls and the resulting percent inhibition data were fitted to a 4-parameter Hill equation. Aprotinin was used as intraplate control.
Potency is the fitted concentration of half-maximal effect.

Compound	Potency	activity change, negative = inhibition
CN1CCCCC1Cn1cc(C(=O)c2cc([N+](=O)[O-])ccc2I)c2ccccc21 (stereo not given)	inactive	
COc1ccc2c3c([nH]c2c1)C(C=C(C)C)N1C(=O)C2CCCN2C(=O)C1C3 (stereo not given)	inactive	
C[C@H]1O[C@@H](O[C@H]2CC[C@]3(C=O)C4CC[C@]5(C)[C@@H](C6=CC(=O)OC6)CC[C@]5(O)[C@@H]4CC[C@]3(O)C2)C[C@@H](O)[C@@H]1O (stereo not given in full)	inactive	
CO[C@H]1C[C@H](O[C@H]2CC[C@@]3(C)C(=CCC4C3CC[C@]3(C)[C@@H](C5=CC(=O)OC5)CC[C@]43O)C2)O[C@@H](C)[C@@H]1O[C@@H]1O[C@H](CO[C@@H]2O[C@H](CO)[C@@H](O)[C@H](O)[C@H]2O)[C@@H](O)[C@H](O)[C@H]1O (stereo not given in full)	inactive	
C[C@]12CC[C@H](O[C@@H]3O[C@H](CO)[C@@H](O)[C@H](O)[C@H]3O)CC1CC[C@@H]1C2CC[C@]2(C)[C@@H](C3=CC(=O)OC3)CC[C@]12O (stereo not given in full)	inactive	
CC(C)C(=O)O[C@H]1[C@@H]2[C@H](C)C(=O)O[C@@H]2C[C@@H](C)[C@@H]2C=CC(=O)[C@]21C	inactive	
CC1(C)C(=O)N(c2ccc(C#N)c(C(F)(F)F)c2)C(=O)N1CCCCO	inactive	
CC(=O)OC[C@]12C[C@H](OC(=O)CC(C)C)C(C)=C[C@H]1O[C@@H]1[C@H](O)C[C@@]2(C)[C@]12CO2	inactive	
C[C@@H]1O[C@@H](O[C@H]2CC[C@@]3(C)C(CC[C@@H]4C3CC[C@]3(C)[C@@H](C5=CC(=O)OC5)CC[C@]43O)C2)[C@H](O)[C@H](O)[C@H]1O (stereo not given in full)	inactive	
CC(C)(NC(=O)[C@@H](N)Cc1ccc(O)cc1)C(=O)N[C@@H](Cc1cc2ccccc2[nH]1)C(=O)N[C@@H](Cc1ccccc1)C(=O)O (H-Y[Aib][Ala(indol-2-yl)]F-OH)		11.5% [at 19.1 µM]
COc1cc(O)c2c(c1)/C=C/C[C@@H](O)[C@@H](O)C(=O)CCC[C@H](C)OC2=O	inactive	
C[C@H]1CCC/C=C/C2C[C@H](O)C[C@H]2[C@H](O)/C=C/C(=O)O1 (stereo not given in full)	inactive	
C[C@@H]1[C@H](O)[C@@H](C)/C=C/C=C/CC/C=C/C=C/C=C/C=C/[C@H](O[C@H]2O[C@@H](C)[C@H](O)[C@@H](N)[C@H]2O)C[C@@H]2O[C@](O)(C[C@@H](O)[C@H](O)CC[C@@H](O)C[C@@H](O)C[C@@H](O)CC(=O)O[C@H]1C)C[C@H](O)[C@H]2C(=O)O	8.91 µM (active)	
O=C(N[C@H]1CN2CCC1CC2)c1cc2cccc(Cl)c2s1	inactive	
O=C(NCCN1CCC2(CC1)C(=O)NCN2c1cccc(F)c1)c1ccc(F)c(F)c1	inactive	
CN1C(=O)N(c2ccc(C#N)c(C(F)(F)F)c2)C(=O)[C@@]1(CO)c1ccccc1	inactive	
C/C1=C/[C@@H](C)C/C=C/[C@H]2[C@@H]3O[C@]3(C)[C@@H](C)[C@H]3[C@H](Cc4c[nH]c5ccccc45)NC(=O)[C@]32C(=O)/C=C\C(=O)[C@@H]1O	inactive	
CNC(=O)c1cc(C#N)cc(C)c1NC(=O)c1cc(Br)nn1-c1ncccc1Cl	inactive	
CO[C@H]1C[C@H](O[C@H]2CC[C@]3(C=O)[C@H]4CC[C@]5(C)[C@@H](C6=CC(=O)OC6)CC[C@]5(O)[C@@H]4CC[C@]3(O)C2)O[C@H](C)[C@H]1O	inactive	
CC[C@H](O)[C@@H](C)[C@H]1O[C@@H]1C[C@H](C)/C=C/C=C(\C)[C@H]1OC(=O)C[C@H](O)CC[C@@](C)(O)[C@@H](OC(C)=O)/C=C/[C@@H]1C	inactive	

Compound	Potency	activity change, negative = inhibition
COC1CC(O[C@H]2CC[C@]3(C)C4CC[C@]5(C)[C@@H](C6=CC(=O)OC6)[C@@H](OC(C)=O)C[C@]5(O)C4CC[C@@H]3C2)OC(C)C1O (stereo not given in full)	inactive	
CCOC(=O)c1ccc(-c2ccc(OC(=O)N(C)Cc3cccc(-c4ccncc4)c3)cc2)cc1	inactive	
CCOC(=O)C1(CCc2ccccc2)CCN(Cc2ccc(NC(C)=O)cc2)CC1	inactive	
C/C=C(\C)C(=O)O[C@@H]1[C@@H](C)[C@]2(O)C3C=C(C)C(=O)[C@@]3(O)CC(CO)=C[C@H]2C2C(C)(C)[C@@]21OC(=O)C(C)CC (stereo not given in full)	inactive	
COc1cc(O)c2c(c1)CCC[C@@H](O)[C@H](O)C(=O)/C=C\C[C@H](C)OC2=O	inactive	
C1=C(c2cnc[nH]2)c2ccsc2CC1	inactive	
C[C@]12CC[C@H]3[C@@H](CCC4=C/C(=N/OCC(=O)O)CC[C@@]43C)[C@@H]1CC[C@@H]2O	inactive	
CC(=O)OC[C@]12[C@H](OC(C)=O)C(=O)[C@@H]3[C@@H](O)[C@@]14O[C@@]3(C)COC(=O)c1cccnc1[C@@H](C)[C@H](C)C(=O)O[C@@H]([C@H](OC(C)=O)[C@@H]2OC(C)=O)[C@]4(C)O	inactive	
O=C1Nc2ccc3ncsc3c2/C1=C/c1cnc[nH]1	inactive	
COc1ccc2[nH]c(-c3ccccc3)c(CCN(C)C)c2c1	inactive	
C=C1[C@@H](C)[C@H]2[C@H](Cc3ccccc3)NC(=O)[C@]23[C@H](OC(C)=O)/C=C/[C@](C)(O)C(=O)[C@@H](C)C/C=C/[C@H]3[C@@H]1O	inactive	
CN1C(=O)[C@]23CC4C(C)(C)[C@@]5(C[C@@]41CN2CC[C@@]3(C)O)C(=O)Nc1c5ccc2c1OC=CC(C)(C)O2 (stereo not given in full)	7.08 µM (active)	
CC(=O)O[C@H]1CC[C@H]2[C@@H]3CC[C@H]4CC(=O)C=C(C)[C@]4(C)[C@H]3CC[C@]12C	inactive	
NC(=O)[C@@H](CC1CC1)[C@@H](CCC(F)(F)F)C(=O)N[C@H]1N=C(c2ccccc2)c2cccc(F)c2NC1=O	inactive	
C[C@@H](CN1CCC(n2c(=O)[nH]c3cc(Br)ccc32)CC1)NC(=O)[C@@H]1C[C@H]1c1ccccc1	inactive	
O=S(=O)(c1ccccc1F)N1CCOc2c(N3CCNCC3)cccc21	inactive	
c1cncc(OC[C@@H]2CCN2)c1	inactive	
C/C=C(\C)C(=O)OC1C2C3(C)CCC(OC4CC(OC)C(OC5OC(C)C(O)C(OC)C5O)C(C)O4)CC3CCC23OC32CCC(C(C)=O)C2(C)C1OC(=O)/C(C)=C/C (stereo not given)	inactive	
COC[C@]12CN(C)C3C4[C@H](OC)[C@H]1C3(C(OC)C[C@H]2O)[C@H]1C[C@@]2(O)[C@H](OC(=O)c3ccccc3)[C@@H]1[C@]4(O)[C@@H](O)[C@@H]2OC (stereo not given in full)	inactive	
C=C(C)[C@@H]1[C@H]2OC(=O)[C@H]1[C@]1(O)C[C@H]3O[C@]34C(=O)O[C@H]2[C@]14C	inactive	
